Screening results deposited in PubChem by several laboratories.
PostGolgi yeast – growth inhibition of a yeast mutant, post-Golgi transport screen; post-Golgi transport phenotypic cell assay; inhibition, % at 10 µM; 98,000 tested, 0.9% active;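 also: yeast cells grown in 1536-well plates; yeast grown about 18 h at 30C before absorbance read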
PostGolgi ctrl – growth of the yeast control strain, post-Golgi counter-screen. efflux-deficient yeast background strain, growth absorbance A615, 16 h. 98,000 tested, 5% active. inhibition, % at 10 µM
CYP2C9 inh – inhibitors of human CYP2C9. CYP2C9 Supersomes, luciferin-H conversion, luminescence. inhibition, % at 5 µM. 96,000 tested, 20% active. AID 777;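 active = blocking of liver enzyme CYP2C9 beyond about 50% at 5 µM, limit read from the data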
Target sequence (P11712 whole entry, looked up): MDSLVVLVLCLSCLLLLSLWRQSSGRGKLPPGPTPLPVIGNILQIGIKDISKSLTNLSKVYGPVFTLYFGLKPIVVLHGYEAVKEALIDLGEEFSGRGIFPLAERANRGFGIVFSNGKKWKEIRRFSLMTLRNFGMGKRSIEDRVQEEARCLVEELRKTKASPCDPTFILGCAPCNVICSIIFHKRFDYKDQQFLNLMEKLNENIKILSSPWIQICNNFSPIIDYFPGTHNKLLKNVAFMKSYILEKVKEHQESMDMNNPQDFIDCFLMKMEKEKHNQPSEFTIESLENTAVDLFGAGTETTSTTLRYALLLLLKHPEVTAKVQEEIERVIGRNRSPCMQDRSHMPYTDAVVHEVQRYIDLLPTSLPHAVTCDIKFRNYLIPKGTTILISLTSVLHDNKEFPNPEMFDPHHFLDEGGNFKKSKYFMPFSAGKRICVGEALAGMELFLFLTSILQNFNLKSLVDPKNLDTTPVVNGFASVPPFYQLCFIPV
CYP2C19 inhib – blocks human cytochrome P450 2C19. P33261. CYP2C19 Supersomes, luciferin-H EGE luminescence, 30 min. inhibition, % at 5 µM. 96,000 tested, 21% active. AID 778;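 active = CYP2C19 inhibition above a set limit at 5 µM in the primary screen, cut at about 50% in these data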;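 also: plate controls were negative control wells for no effect and 2.5 mM tranylcypromine positive control for full effect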
CYP2C9 activ – activators of human CYP2C9; 96,000 tested, 1.4% active; activation factor at 5 µM; recombinant CYP2C9, luciferin-H conversion, luminescence; stronger effect = higher value; factor 1 = untreated enzyme, 0 = blocked; P11712;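 active = activation factor of 2 or more for CYP2C9 at a 5 µM dose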;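 also: 0 = sulfaphenazole-blocked wells and 1 = vehicle-only wells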
CYP2C19 activ – cytochrome P450 2C19 (human) activation | 96,000 tested, under 10 active | activation factor at 5 µM | recombinant CYP2C19, luciferin-H EGE luminescence; stronger effect = higher value; 0 = fully inhibited enzyme, 1 = untreated enzyme | AID 1025;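 active = activation factor of at least 2 at 5 µM in the primary screen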;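 also: 0 = wells with 2.5 mM tranylcypromine and 1 = vehicle-only wells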
Numbers without * were called inactive; . = not tested or not shown. An excerpt weighted towards active compounds, which were near 32% of everything screened. Rule as the data show it, unless noted: active = inhibition above about 30%; inactive = the rest.

SMILES	PostGolgi yeast	PostGolgi ctrl	CYP2C9 inh	CYP2C19 inhib	CYP2C9 activ	CYP2C19 activ
CC(C)CC(OC(=O)c1cccs1)C(=O)NCc1ccco1 (stereo not given)	-7	-6	40	44	0.6	0.6
O=C(CSc1nnc(CNC(=O)c2cccs2)o1)NC1CCCCC1	-4	-2	-23	-16	1.2	1.2
O=C(O)C1CCCN1C(=O)c1cccs1 (stereo not given)	-1	7	.	.	.	.
CC1CCC(C(C)C)C(OC(=O)COC(=O)c2cccn2C)C1 (stereo not given)	-8	5	80*	91*	0.2	0.1
CCC(=O)c1ccc(OCCSc2ncccn2)cc1	-2	-5	-10	-1	1.1	1
C(=C\c1ccccc1)/CN1CCN(c2ncnc3c2oc2ccccc23)CC1	21	31*	40	13	0.6	0.9
COC(=O)Cn1cnc2sc(C)c(S(=O)(=O)N3CCC(C)CC3)c2c1=O	6	-4	7	26	0.9	0.7
O=C(COC(=O)c1cccc(S(=O)(=O)NCc2ccccc2)c1)Nc1ccccc1OC(F)F	25	0	21	60*	0.8	0.4
C=C(C)CSCc1nc2ccccc2[nH]1	0	-7	28	90*	0.7	0.1
Cc1nn(-c2ccccc2)c(Cl)c1C(=O)Nc1nnc(C2CCCCC2)s1	-3	1	17	11	0.8	0.9
CCN(Cc1ccccc1)C(c1cc2ccc(C)cc2[nH]c1=O)c1nnnn1CCOC (stereo not given)	-5	-2	55*	7	0.4	0.9
N#C/C(C(=O)Oc1ccccc1)=C1\C=Cc2ccccc2N1	8	1	-4	-13	1	1.1
Cc1ccc2nc(SCC(=O)Nc3cccc([N+](=O)[O-])c3)[nH]c2c1	15	19	90*	46	0.1	0.5
CCN(c1ccc(NC(=O)CSc2nnc3nc(C)cc(C)n23)cc1)C(C)C	-4	8	11	10	0.9	0.9
CCCn1c(O)c2ccc(C(=O)N=NC(=O)c3cccnc3)cc2c1O	-4	4	-18	-23	1.2	1.2
O=C(Nc1ccc(Cl)cc1C(=O)Nc1ccc(Br)cn1)c1ccco1	22	52*	48	1	0.5	1
CCn1c(SCC(=O)c2cccs2)nnc1-c1cccs1	14	-1	45	98*	0.5	0
O=C(c1ccco1)N1CCN(C(=O)N2CCOCC2)CC1	4	7	3	8	1	0.9
O=C(COc1ccc(Cl)cc1)N1CCN(c2ccc([N+](=O)[O-])c(N3CCCCC3)c2)CC1	-7	13	61*	98*	0.4	0
CCC(C)NC(=O)Cn1c(=O)n(CCCCC(=O)NCc2ccco2)c(=O)c2ccccc21 (stereo not given)	4	-7	27	21	0.7	0.8
CCOC(=O)c1nn(-c2ccccc2)c(C)c1C(C)=O	-5	5	17	100*	0.8	0
COC(=O)C1=CN(C(C)C)C=C(C(=O)OC)C1c1cc2c(cc1Br)OCO2	-2	23	26	60*	0.7	0.4
CCOCC(=O)NCc1ccc2c(c1)OCO2	-8	19	3	22	1	0.8
Cn1nnnc1SCc1csc(Nc2ccccc2)n1	3	4	-277	17	3.8*	0.8
CC(C)(C)SCCNC(=O)CN(c1ccc(F)cc1)S(C)(=O)=O	17	1	9	20	0.9	0.8
SMILES	PostGolgi yeast	PostGolgi ctrl	CYP2C9 inh	CYP2C19 inhib	CYP2C9 activ	CYP2C19 activ
CC(=O)n1cc(C(C[N+](=O)[O-])SCCN)c2ccccc21 (stereo not given)	-5	2	44	29	0.6	0.7
CCCCCCn1c(SCC(=O)OC)nc2c1c(=O)[nH]c(=O)n2C	-1	0	6	-6	0.9	1.1
O=C(CSc1nnc(-c2csc3c2CCCC3)o1)Nc1ccccc1	2	3	-8	-10	1.1	1.1
O=C(NCC(=O)N(c1ccccc1F)C(C(=O)NCC1CCCO1)c1ccccc1)c1ccco1 (stereo not given)	0	-1	-2	10	1	0.9
Cc1ccc2nc(SCc3nnc(-c4cccs4)o3)[nH]c2c1	1	13	51*	43	0.5	0.6
COc1ccc(C2/C(=C(/O)c3ccccc3)C(=O)C(=O)N2CCO)cc1 (stereo not given)	12	4	15	-1	0.9	1
O=C(CC(=O)NC1CCCCC1)N/N=C/c1cccc2ccccc12	-4	12	-2	6	1	0.9
Cc1ccc(S(=O)(=O)N2CCN(Cc3cc(C(C)C)ccc3O)CC2)cc1	-3	18	51*	28	0.5	0.7
Cc1noc2ncnc(Sc3c(Cl)cccc3Cl)c12	2	-7	52*	97*	0.5	0
CCOC(=O)N1CCC(NC(=O)CC(NS(=O)(=O)c2ccc(Cl)cc2)c2ccco2)CC1 (stereo not given)	17	8	54*	60*	0.5	0.4
COc1cc2c(cc1OC)-c1cc(Nc3ccc4c(c3)OCCO4)nc(=O)n1CC2	-2	-6	67*	36	0.3	0.6
COc1ccccc1NC(=O)c1ccc(S(=O)(=O)N2CCOCC2)cc1	5	5	-249	14	3.5*	0.9
Cc1cnc(NC(=O)c2ccc(-c3nc4ccccc4s3)o2)s1	13	29	56*	75*	0.4	0.2
O=C1C2C3CC(C(Br)C3Br)C2C(=O)N1c1ccccn1 (stereo not given)	7	-6	9	62*	0.9	0.4
CC1CCCN(S(=O)(=O)c2coc(C(N)=O)c2)C1 (stereo not given)	-2	-6	.	.	.	.
Cc1c(=O)n(OCc2ccccc2F)c2ccccc2[n+]1[O-]	-4	-3	-4	20	1	0.8
Cc1ccc2nc(SCC(=O)N3CCCC3)[nH]c2c1	-2	3	-18	17	1.2	0.8
O=C1CSC(=S)N1Cc1cccnc1	3	25	76*	53*	0.2	0.5
COc1cc(/C=N/NC(=O)CSCc2ccc([N+](=O)[O-])cc2)cc(OC)c1OC	-2	3	57*	45	0.4	0.6
CCC(OC(=O)c1cccs1)C(=O)NCc1ccc2c(c1)OCO2 (stereo not given)	-5	-3	79*	69*	0.2	0.3
COc1ccc(Nc2nc(C)cc(C)c2C#N)cc1OC	7	19	28	16	0.7	0.8
COCCNC(=O)CSCc1nc(-c2ccc(SC)cc2)oc1C	-8	5	-5	-2	1	1
CC(C)C(C)(C#N)NC(=O)CSc1nnc(-c2ccccc2)o1 (stereo not given)	-2	8	9	68*	0.9	0.3
O=C1CCCc2c1cc(-c1ccccc1)n2-c1ccccc1	-5	51*	16	15	0.8	0.9
